Structures are written as SMILES. Results with a measured potency or affinity are listed apart. Active and inactive are the calls of the source. How the calls were made is not given here.

The experiment is described as follows: HepG2 cell cytotoxicity, dose response, cytotoxicity control, plate reader, dry powder, set 6 (AID 743311). As to conditions: series mostly up to 26 µM.
Take `Cc1ccccc1OCCn1cnc2ccccc21`: the molecule was called inactive.

In the case of `Cc1ccc(OCCn2cnc3ccccc32)c(C)c1`, the call was inactive.

Regarding `COc1ccc(OCCn2cnc3ccccc32)cc1`, the outcome was inactive.

Consider `Clc1ccc(OCCn2cnc3ccccc32)cc1`, for which the result was inactive.

For `Cc1ccc2c(c1)[nH]c(=S)n2CCOc1ccccc1`, the molecule was called inactive.

Turning to `Cc1ccc(C(C)C)c(OCCn2c(NC#N)nc3ccccc32)c1`, the call was inactive.

For `CSc1nc2ccccc2n1CCOc1ccc(C)cc1`, the result was inactive.

Regarding `Cc1ccc(C(C)C)c(OCCn2c(=O)[nH]c3ccccc32)c1`, the outcome was inactive.

For `Cc1cccc(OCCn2cnc3ccccc32)c1`, the molecule was classed as inactive.

In the case of `CS(=O)(=O)c1ccc(OCCn2cnc3ccccc32)cc1`, the result was inactive.

Consider `Fc1ccc(OCCn2c(=S)[nH]c3ccccc32)cc1`, for which the result was inactive.

On to `CC(C)Oc1ccc(OCCn2cnc3ccccc32)cc1`, for which the molecule was classed as inactive.

With `CCCCc1nc2ccccc2n1CCOc1ccccc1`, the molecule was called inactive.

For the molecule `Cc1ccc(C(C)C)c(OCCn2c(=S)[nH]c3ccccc32)c1`, the result was inactive.

As for `CCCc1nc2ccccc2n1CCOc1ccccc1`, the molecule was classed as inactive.

`Cc1ccc(OCCn2cnc3cc(C)c(C)cc32)cc1`: the molecule was classed as inactive.

With `Cc1cccc(OCCn2c(=S)[nH]c3ccc(C(F)(F)F)cc32)c1`, the result was inactive.

Take `Fc1cccc2c1[nH]c(=S)n2CCOc1ccccc1`: the molecule was classed as inactive.

For the molecule `COc1cccc(OCCn2cnc3ccccc32)c1`, the result was inactive.

In the case of `FC(F)(F)c1cccc(OCCn2cnc3ccccc32)c1`, the molecule was called inactive.

Consider `CCSc1nc2ccccc2n1CCOc1ccccc1`, for which the call was inactive.

The record behind these values is PubChem BioAssay AID743311 (Broad Institute, 2014).
